# Compound activity from PubChem.
# The list is not random: actives were taken first. Their share in the collection is about 1.1%.
# Pin1 inhibitor: human Pin1 inhibition; 390,000 compounds, 0.009% hits; Pin1 FP peptide displacement, HiFluor488, 10 min; Potency, µM (series often up to 115 µM), without a hit: top-dose activity, negative = inhibition, usual class: inhibitors; active = well fitted inhibition curve with a large enough effect in the polarisation, with a control signal flat, not every such curve was filed as active; inconclusive = small, poorly fitted or top-dose-only effect, or effect the other way, or a change in a side signal; inactive = no such curve, though single readings can be large or run the other way; the % refers to the polarisation
# Target sequence (Q13526 whole entry, looked up): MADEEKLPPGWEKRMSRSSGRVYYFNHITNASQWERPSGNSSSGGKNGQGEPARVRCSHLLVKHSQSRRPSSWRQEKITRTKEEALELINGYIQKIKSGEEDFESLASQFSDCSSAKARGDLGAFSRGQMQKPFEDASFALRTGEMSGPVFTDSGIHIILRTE
# Tb PGK inh: T. brucei PGK inhibition | P07378 | PGK/GAPDH coupled, Kinase-Glo luminescence, 60 min | Potency, µM (series often up to 57.5 µM), without a hit: top-dose activity change, negative = inhibition, actives largely listed as inhibitors | 380,000 compounds, 0.043% hits; note: nearly all actives have a fitted effect of over 60% in size
#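 Luminescent ATP detection (Kinase-Glo Plus) follows a 60-minute room-temperature incubation, with wells lacking PGK as controls. Buffer: 100 mM TEA (pH 7.6), 5 mM MgCl2, 0.01% Tween-20. Coupling enzyme GAPDH (100 nM final) supplies unstable 1,3-BPG in-well.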
# VDR inhibitor: vitamin D3 receptor (human) inhibition; P11473; VDR-SRC2-3 peptide fluorescence polarization, 2 h; Potency, µM, for the others: max response, negative = inhibition, actives largely listed as inhibitors; 400,000 compounds, 0.93% hits; AID 504847
#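 Measured by FP: displacement of SRC2-3 coactivator peptide from VDR by library compounds, following a two-hour ambient incubation.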
# Tb PFK inh: blocks T. brucei phosphofructokinase | AID 485367 | 330,000 compounds, 0.17% hits | Potency, µM (series often up to 57.5 µM), for inactives: top-dose activity, negative = inhibition, usual class: inhibitors | O15648 | T. brucei PFK, ADP-Glo luminescence;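 note: 0% = uninhibited 1x PFK enzyme wells and -100% = no-enzyme wells; nearly all actives have a fitted effect of over 60% in size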
# Target sequence (O15648 whole entry, looked up): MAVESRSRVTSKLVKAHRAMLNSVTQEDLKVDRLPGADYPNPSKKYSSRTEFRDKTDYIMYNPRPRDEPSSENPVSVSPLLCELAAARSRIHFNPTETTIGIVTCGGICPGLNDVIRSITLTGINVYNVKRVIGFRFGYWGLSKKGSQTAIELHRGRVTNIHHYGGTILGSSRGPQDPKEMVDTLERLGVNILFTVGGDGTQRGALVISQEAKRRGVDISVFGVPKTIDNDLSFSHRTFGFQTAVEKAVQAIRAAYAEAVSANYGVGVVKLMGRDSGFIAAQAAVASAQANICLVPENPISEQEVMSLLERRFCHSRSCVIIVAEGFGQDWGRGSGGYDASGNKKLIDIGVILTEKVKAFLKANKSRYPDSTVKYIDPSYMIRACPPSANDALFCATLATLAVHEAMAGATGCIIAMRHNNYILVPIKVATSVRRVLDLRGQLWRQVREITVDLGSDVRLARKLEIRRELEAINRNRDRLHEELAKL
#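 Compounds were pin-transferred as a titration series up to 57 uM into substrate buffer (0.5 mM F6P, 0.1 mM ATP, pH 8.0), then 1.25 nM PFK was added and reactions ran 45 min before ADP-Glo detection.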
# GLS inh: blocks human kidney-isoform glutaminase activity; AID 624170; GLS enzymatic activity, qHTS titration; Potency, µM (doses to about 45.5 µM), inactives show top-dose activity change, negative = inhibition, usual class: inhibitors; O94925; 410,000 compounds, 0.21% hits
#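 Coupled fluorescence readout: glutamate oxidase/HRP/Amplex Red detect glutamate formed by hKGA from L-glutamine (1 mM solution added). Buffer 45 mM KH2PO4 pH 8.2, 0.02% Tween-20; reads at t0 and 30 min RT.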
# * marks the source's active call; other numbers are inactive results; i = inactive; ? = inconclusive; / = no result shown. Unless noted, calls come from the whole dose curve; as a rule, active = well fitted curve in the direction sought with a large enough effect; inconclusive = small, poorly fitted or top-dose-only effect, or another doubt; inactive = no such curve, though single readings can be large; an effect the other way counts as inactive or inconclusive. Unless noted, % is set by controls: 0 for no effect and ±100 for the full control effect; potency is the fitted concentration of half-maximal effect.
SMILES,Pin1 inhibitor,Tb PGK inh,VDR inhibitor,Tb PFK inh,GLS inh
Cc1sc(-n2c(C)ccc2C)c(C#N)c1C,1.6%,-8.7%,79.4µM*,0.9%,-12.2%
C=COCCNC(=O)Nc1ccc(Cl)c(Cl)c1,5.5%,1.4%,-2.5%,15.1µM*,13.8%
COc1cccc(OC)c1C(=O)Nc1cccc(-c2nc3cc(C)cc(C)c3o2)c1,16.1%,i,-16.8%,/,-0.3%
CN1CCc2c(sc3c2C(=O)NC(c2ccc(C(C)(C)C)cc2)N3)C1 (stereo unspecified),?,-8.2%,-26.6%,/,15.8µM*
NCCCC[C@H](NC(=O)[C@H](CCCN=C(N)N)NC(=O)[C@H](CO)NC(=O)[C@H](CCCN=C(N)N)NC(=O)[C@@H](N)Cc1ccc(O)cc1)C(=O)N[C@@H](Cc1ccc(O)cc1)C(=O)N[C@@H](CO)C(=O)N[C@@H](CO)C(=O)N[C@@H](Cc1c[nH]c2ccccc12)C(=O)N[C@@H](Cc1ccc(O)cc1)C(=O)O,/,/,2.5%,/,/
Cc1cnc(NC(=O)C2CC(=O)N(c3cccc(Cl)c3)C2)s1 (stereo unspecified),1.7%,-7.6%,1.8%,-0.8%,-9.1%
CCN(CC)C(=O)CSc1nc2c(sc(=S)n2-c2ccccc2)c(=O)n1Cc1ccco1,0.2%,-10.6%,39.8µM*,1.0%,13.8%
O=C(Nc1ccc(N2CCOCC2)cc1)Nc1ccc2nc(-c3ccco3)c(-c3ccco3)nc2c1,-9.1%,-0.6%,17.1%,-7.3%,2.1%
Nc1nc(=S)c2ncn([C@@H]3O[C@H](CO)[C@@H](O)[C@H]3O)c2[nH]1,-5.0%,-4.4%,-22.4%,-19.7%,1.4%
O=C(/C=C/c1ccco1)c1cccc([N+](=O)[O-])c1,?,-4.2%,70.8µM*,/,-1.2%
CCCCCc1c(-c2ccc(OC)cc2)ncn1CCc1ccccc1OC,/,/,/,/,1.1%
O=C1NC(=Nc2ccccc2Cl)S/C1=C\c1cccc([N+](=O)[O-])c1O,11.6%,?,79.4µM*,6.9%,14.9%
COc1ccc(-c2nc(-c3ccccc3)c(-c3ccc(F)cc3)[nH]2)c(OC)c1C,?,-2.5%,-19.4%,/,-5.0%
COc1cc2oc(=O)cc(-c3ccc(-c4sccc4C=O)cc3)c2c(OC)c1OC,/,/,-16.0%,/,/
CC1CC[C@@]2(C(=O)O)CCC3(C)C(=CCC4[C@]5(C)CC(O)C(O)[C@](C)(CO)C5C(O)C[C@@]43C)C2C1C (stereo partly specified),/,/,2.2%,/,/
C=C(CN(C)C)C(=O)c1cc(C)ccc1C,59.8%,2.1%,44.7µM*,/,37.9%
O=C1CC(c2ccc3c(c2)OCCO3)Oc2ccc([N+](=O)[O-])cc21 (stereo unspecified),22.1%,-7.7%,20µM*,4.5%,9.5%
CC(=O)OCC(NC(=O)C(CCCCNC(=O)OCc1ccccc1)NC(=O)OC(C)(C)C)C1OC(n2cc(F)c(=O)[nH]c2=O)C(OC(C)=O)C1OC(C)=O (stereo unspecified),0.5%,/,-19.2%,/,/
O=S(=O)(O)c1cc(O)c2c(N=Nc3ccc(Nc4ccccc4)c4c(S(=O)(=O)O)cccc34)cc(S(=O)(=O)O)cc2c1,/,/,39.8µM*,/,-44.8%
Oc1ccccc1C(=S)N1CCN(c2cccc(Cl)c2)CC1,-8.9%,-4.5%,89.1µM*,-19.4%,-3.0%
Cc1ccc(Nc2nc(-c3sc(N)nc3C)cs2)cc1,30.0%,4.8%,79.4µM*,-11.8%,9.8%
O=C(CSC(=O)c1ccccc1)Nc1ccccc1F,?,-2.6%,79.4µM*,-6.1%,-18.6%
Cc1cccc(OCC(=O)NC(=S)NNC(=O)c2ccncc2)c1,-1.0%,-5.6%,70.8µM*,-3.6%,6.5%
Nn1c(Cc2ccc(Br)cc2)n[nH]c1=S,2.6%,0.2%,89.1µM*,-24.5%,-12.9%
Nc1ccc(N2CCOCC2)c2nonc12,/,1.2%,89.1µM*,13.5%,35.4%
SMILES,Pin1 inhibitor,Tb PGK inh,VDR inhibitor,Tb PFK inh,GLS inh
O=C1/C(=C\c2ccccn2)SC(=S)N1Nc1ncc(C(F)(F)F)cc1Cl,2.1%,-4.0%,?,2.0%,-2.3%
CC(C)(CO)NCc1ccc(Br)cc1,-6.3%,-2.5%,28.2µM*,-4.3%,?
C/C(=N/Nc1ccccc1C(=O)O)c1cccs1,-4.2%,2.4%,-6.1%,0.1%,12.6µM*
O=C(/C=C/c1ccco1)Nc1cccc(C(=O)Nc2ccccc2C(=O)O)c1,?,31.6µM*,?,16.6%,?
CCN(CC)c1ccc(C(=C2C=CC(=[N+](CC)Cc3cccc(S(=O)(=O)[O-])c3)C=C2)c2ccc(N(CC)Cc3cccc(S(=O)(=O)O)c3)cc2)cc1,/,/,12.6µM*,/,/
O=C(O)c1ccc2nc(-c3ccco3)c(-c3ccco3)nc2c1,?,?,?,?,7.08µM*
C#CCNCCS(=O)(=O)N(Cc1ccc(Br)cc1)[C@@H](C)C(=O)O,3.2%,4.7%,-7.7%,0.3%,5.9%
O=C1C(O)=C(O)C(=O)c2ccccc21,?,-10.3%,8.91µM*,/,19.4%
O=[N+]([O-])c1ccccc1-c1ccc(C(=S)N2CCN(c3ccccc3)CC2)o1,-3.8%,4.5%,79.4µM*,-5.6%,4.6%
O=C(O)c1ccc[n+]([O-])c1,/,/,-2.1%,/,4.3%
O=C(CSc1nnc(CNC(=O)c2cccc(F)c2)n1-c1ccccc1)Nc1ccccc1F,-5.7%,-1.6%,-2.8%,/,0.3%
COc1cccc(C2CC(=O)N3CN(c4ccccc4F)CSC3=C2C#N)c1 (stereo unspecified),3.5%,-7.5%,44.7µM*,-9.2%,-7.6%
CCOc1ccccc1OCc1nn2c(COc3ccccc3)nnc2s1,-2.3%,-3.7%,31.6µM*,-1.2%,5.5%
CCCN(CCC)CCCNC(=O)c1sc2nc3n(c(=O)c2c1C)CCC3,-1.0%,9.9%,3.6%,/,14.3%
Cc1nc(C(N)=O)c(N)n1CCc1ccccc1,-10.8%,-8.3%,44.7µM*,0.0%,?
Oc1ccc(/C=N/NC(=S)Nc2cccnc2)c(O)c1,?,-5.0%,-2.5%,-4.4%,20.2%
Cc1cc(C)cc(N2C(=O)c3nccnc3C2=O)c1,-0.7%,-0.3%,-19.1%,-5.5%,-2.9%
CCN(CC)N=Nc1ccc(C(=O)O)cc1,-5.8%,-2.1%,40.5%,5.0%,-11.8%
COc1ccc(CCNC(=O)Cn2c(=O)nc(-c3ccccc3F)c3cc(Cl)ccc32)cc1OC,2.1%,-0.5%,8.0%,/,-7.3%
CC(C)=CCC/C(C)=C/CC/C(C)=C/CC/C=C(\C)CC/C=C(\C)CCC=C(C)C,/,/,-8.2%,/,1.5%
CC1(C)CC(=O)C(C(c2ccco2)C2C(=O)CC(C)(C)CC2=O)C(=O)C1,-12.0%,-2.1%,?,?,15.3%
C=CCN1CCN(c2nc3ccccc3nc2C#N)CC1,/,/,35.5µM*,/,/
CCCCOc1ccc(/C=C/C(=O)Nc2ccc(C(N)=O)cc2)cc1,0.6%,-3.2%,79.4µM*,-0.5%,6.3%
COc1ccc(C=CC(=O)c2ccc(OC)c(OC)c2)cc1O,/,-2.6%,/,/,23.3%
